Values joined by “and” are separate entries in the source; they are usually repeats but may differ in a detail not shown here. Identical values can stand only once. About 2,000 (36%) of roughly 5,500 compounds were called active. Inconclusive results (about 18%) are left out. Cut-off read from the data, not from the text of the source: active = normalized growth mostly below about 0.91 (no sharp cut-off); inconclusive = no clear call, values can overlap the other calls; inactive = mostly above about 0.92. The list shows a part of the results.
Assay: chemical genetic growth profiling, strain panel (AID 1159580);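 note: tested at 20 µM; growth read once vehicle control cultures reached saturation at 30 °C; 1 = growth at the plate median or of vehicle wells; lower values mean less growth of the strain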
Conditions: S. cerevisiae deletion strains, growth OD

Measured: normalized growth

NS(=O)(=O)c1cc2c(cc1Cl)NCNS2(=O)=O
inactive: locus YAL013W, strain DEP1, active compounds read low 1.01 | locus YAL021C, strain ccr4, active compounds read low 1 | locus YAL026C, strain drs2, active compounds read low 1.01 | locus YAL030W, strain snc1, active compounds read low 1 | locus YAL040C, strain CLN3, active compounds read low 1.01 | locus YBL061C, strain skt5, active compounds read low 0.995 | locus YBR009C, strain hhf1, active compounds read low 0.996 | locus YBR021W, strain FUR4, active compounds read low 0.994 | locus YBR023C, strain chs3, active compounds read low 0.984 | locus YBR171W, strain sec66, active compounds read low 0.997 | locus YBR229C, strain ROT2, active compounds read low 1 | locus YBR231C, strain swc5, active compounds read low 0.976 | locus YBR279W, strain paf1, active compounds read low 0.999 | locus YCL011C, strain gbp2, active compounds read low 1 | locus YCL016C, strain dcc1, active compounds read low 0.971 | locus YCL029C, strain bik1, active compounds read low 0.996 | locus YCL061C, strain MRC1 (second series), active compounds read low 1.01 | locus YCL061C, strain MRC1, active compounds read low 0.999 | locus YCL069W, strain vba3, active compounds read low 0.993 | locus YCR088W, strain abp1, active compounds read low 0.995 | locus YDL005C, strain med2, active compounds read low 0.984 | locus YDL035C, strain GPR1, active compounds read low 1.02 | locus YDL040C, strain nat1, active compounds read low 1 | locus YDL074C, strain BRE1, active compounds read low 0.989 | locus YDL101C, strain DUN1, active compounds read low 1.01 | locus YDL134C, strain PPH21, active compounds read low 1.01 | locus YDL185W, strain tfp1, active compounds read low 0.998 | locus YDL192W, strain arf1, active compounds read low 0.999 | locus YDR001C, strain nth1, active compounds read low 0.996 | locus YDR069C, strain doa4, active compounds read low 1.03 | locus YDR101C, strain arx1, active compounds read low 1.03 | locus YDR137W, strain rgp1, active compounds read low 0.97 | locus YDR159W, strain sac3, active compounds read low 1 | locus YDR162C, strain NBP2, active compounds read low 1.01 | locus YDR195W, strain ref2 0.982 | locus YDR297W, strain sur2, active compounds read low 1 | locus YDR318W, strain mcm21, active compounds read low 0.991 | locus YDR334W, strain swr1, active compounds read low 1 | locus YDR335W, strain msn5, active compounds read low 1 | locus YDR363W, strain ESC2, active compounds read low 1.02 | locus YDR388W, active compounds read low 0.993 | locus YDR392W, strain spt3, active compounds read low 0.962 | locus YDR502C, strain sam2, active compounds read low 0.994 | locus YEL003W, strain gim4, active compounds read low 1.01 | locus YEL037C, strain rad23, active compounds read low 0.992 | locus YEL061C, strain CIN8 (second series), active compounds read low 0.991 | locus YEL061C, strain CIN8, active compounds read low 1 | locus YER002W, strain NOP16, active compounds read low 0.996 | locus YER015W, strain faa2, active compounds read low 0.983 | locus YER016W, strain bim1, active compounds read low 1.01 | locus YER110C, active compounds read low 0.998 | locus YER111C, strain swi4, active compounds read low 0.992 | locus YER155C, strain BEM2 (second series), active compounds read low 1.02 | locus YER155C, strain BEM2, active compounds read low 1.01 | locus YER167W, strain BCK2, active compounds read low 1 | locus YFR010W, strain ubp6, active compounds read low 1 | locus YGL078C, strain dbp3, active compounds read low 0.997 | locus YGL086W, strain mad1, active compounds read low 0.999 | locus YGL167C, strain pmr1, active compounds read low 1 | locus YGL173C, strain kem1, active compounds read low 0.996 | locus YGL227W, strain vid30, active compounds read low 0.996 | locus YGL240W, strain doc1, active compounds read low 1 | locus YGL248W, strain PDE1, active compounds read low 1 | locus YGL253W, strain hxk2, active compounds read low 1 | locus YGR078C, strain PAC10, active compounds read low 1.01 and 0.993 | locus YGR135W, strain pre9, active compounds read low 0.984 | locus YGR229C, strain SMI1, active compounds read low 1.01 | locus YGR252W, strain gcn5, active compounds read low 0.969 | locus YHR013C, strain ard1, active compounds read low 0.999 | locus YHR027C, strain rpn1, active compounds read low 0.99 | locus YHR030C, strain SLT2, active compounds read low 1.01 and 0.971 | locus YHR079C, strain IRE1 (second series), active compounds read low 0.996 | locus YHR079C, strain IRE1, active compounds read low 0.962 | locus YHR094C, strain hxt1, active compounds read low 0.993 | locus YHR129C, strain ARP1, active compounds read low 1 | locus YHR142W, strain chs7, active compounds read low 0.994 | locus YHR200W, strain rpn10, active compounds read low 1 | locus YIL066C, strain RNR3, active compounds read low 1.01 | locus YIL073C, strain SPO22, active compounds read low 1.01 | locus YIL125W, strain kgd1, active compounds read low 0.996 | locus YIR030C, strain dcg1, active compounds read low 1 | locus YJL092W, strain hpr5, active compounds read low 1 | locus YJL095W, strain BCK1 (second series), active compounds read low 1 | locus YJL095W, strain BCK1, active compounds read low 1.01 and 0.976 | locus YJL115W, strain asf1, active compounds read low 1.01 | locus YJL129C, strain trk1, active compounds read low 1 | locus YJL134W, strain LCB3, active compounds read low 1.01 | locus YJL154C, strain vps35, active compounds read low 0.995 | locus YJL164C, strain tpk1, active compounds read low 0.995 | locus YJL166W, strain qcr8, active compounds read low 0.999 | locus YJL168C, strain set2, active compounds read low 0.993 | locus YJL187C, strain SWE1 (second series), active compounds read low 1.01 | locus YJL187C, strain SWE1, active compounds read low 0.998 | locus YJR043C, strain POL32, active compounds read low 1.02 | locus YJR066W, strain TOR1, active compounds read low 0.937 | locus YJR075W, strain HOC1, active compounds read low 1.01 | locus YKL009W, strain mrt4, active compounds read low 1.01 | locus YKL068W, active compounds read low 1 | locus YKL085W, strain MDH1 (second series), active compounds read low 0.994 | locus YKL085W, strain MDH1, active compounds read low 0.994 | locus YKL160W, strain elf1, active compounds read low 0.988 | locus YKL190W, strain CNB1, active compounds read low 1.01 | locus YKR001C, strain vps1, active compounds read low 1.01 | locus YKR026C, strain gcn3, active compounds read low 0.997 | locus YKR091W, strain srl3, active compounds read low 0.997 | locus YLL001W, strain dnm1, active compounds read low 0.98 | locus YLL026W, active compounds read low 1 | locus YLL041C, strain sdh2, active compounds read low 0.997 | locus YLR027C, strain aat2, active compounds read low 1.01 | locus YLR039C, strain RIC1, active compounds read low 0.936 | locus YLR058C, strain SHM2, active compounds read low 0.989 | locus YLR102C, strain apc9, active compounds read low 0.993 | locus YLR113W, strain HOG1, active compounds read low 0.989 | locus YLR221C, strain rsa3, active compounds read low 0.963 | locus YLR258W, strain gsy2, active compounds read low 0.996 | locus YLR262C, strain YPT6 (second series), active compounds read low 0.992 | locus YLR262C, strain YPT6, active compounds read low 1.01 | locus YLR268W, strain sec22, active compounds read low 0.991 | locus YLR320W, strain mms22, active compounds read low 0.998 | locus YLR330W, strain CHS5, active compounds read low 1.01 | locus YLR342W, strain FKS1 (second series), active compounds read low 1.02 | locus YLR342W, strain FKS1, active compounds read low 1 | locus YLR357W, strain rsc2, active compounds read low 1.01 | locus YLR370C, strain arc18, active compounds read low 0.983 | locus YLR371W, strain rom2, active compounds read low 1 | locus YLR384C, strain iki3, active compounds read low 0.996 | locus YLR418C, strain cdc73, active compounds read low 0.978 | locus YML016C, strain PPZ1, active compounds read low 1.01 | locus YML032C, strain rad52, active compounds read low 1 | locus YML120C, strain ndi1, active compounds read low 0.978 | locus YML124C, strain tub3, active compounds read low 0.999 | locus YMR058W, strain fet3, active compounds read low 0.998 | locus YMR078C, strain ctf18, active compounds read low 0.993 | locus YMR125W, strain sto1, active compounds read low 1 | locus YMR129W, active compounds read low 0.995 | locus YMR205C, strain PFK2, active compounds read low 0.992 | locus YMR223W, strain ubp8, active compounds read low 0.985 | locus YMR231W, strain pep5, active compounds read low 0.996 | locus YMR263W, strain SAP30, active compounds read low 1.01 | locus YMR307W, strain GAS1, active compounds read low 0.999 | locus YNL067W, strain RPL9B, active compounds read low 1.01 | locus YNL071W, strain lat1, active compounds read low 1 | locus YNL128W, strain TEP1, active compounds read low 1.02 | locus YNL153C, strain GIM3, active compounds read low 1.01 and 1.02 | locus YNL175C, strain NOP13, active compounds read low 1.02 | locus YNL183C, strain NPR1, active compounds read low 0.956 | locus YNL197C, strain WHI3, active compounds read low 1 | locus YNL209W, strain ssb2, active compounds read low 0.998 | locus YNL224C, strain SQS1, active compounds read low 0.996 | locus YNL233W, strain BNI4, active compounds read low 1.01 | locus YNL248C, strain rpa49, active compounds read low 1.01 | locus YNL250W, strain rad50, active compounds read low 0.987 | locus YNL271C, strain bni1, active compounds read low 0.991 | locus YNL298W, strain CLA4, active compounds read low 1 | locus YNL307C, strain MCK1, active compounds read low 0.999 | locus YNL322C, strain KRE1 (second series), active compounds read low 0.993 | locus YNL322C, strain KRE1, active compounds read low 1 and 1.01 | locus YNR049C, strain mso1, active compounds read low 1 | locus YNR052C, strain pop2, active compounds read low 0.999 | locus YOL006C, strain TOP1, active compounds read low 1.03 | locus YOL012C, strain htz1 0.74 | locus YOL147C, strain pex11, active compounds read low 0.993 | locus YOR001W, strain rrp6, active compounds read low 1.04 | locus YOR061W, strain CKA2, active compounds read low 1 | locus YOR069W, strain VPS5, active compounds read low 1.01 | locus YOR070C, strain gyp1, active compounds read low 0.994 | locus YOR080W, strain dia2, active compounds read low 1 | locus YOR083W, strain WHI5 (second series), active compounds read low 0.981 | locus YOR083W, strain WHI5, active compounds read low 0.988 | locus YOR106W, strain vam3, active compounds read low 1.01 | locus YOR136W, strain idh2, active compounds read low 0.997 | locus YOR144C, strain elg1, active compounds read low 0.994 | locus YOR184W, strain ser1, active compounds read low 0.994 | locus YOR231W, strain MKK1, active compounds read low 0.972 | locus YOR265W, strain rbl2, active compounds read low 0.997 | locus YOR270C, strain vph1, active compounds read low 1.03 | locus YOR290C, strain snf2, active compounds read low 0.956 | locus YOR316C, strain cot1, active compounds read low 0.996 | locus YPL051W, strain arl3, active compounds read low 1 | locus YPL055C, strain LGE1, active compounds read low 1.02 | locus YPL078C, strain atp4, active compounds read low 0.994 | locus YPL106C, strain sse1, active compounds read low 0.979 | locus YPL240C, strain hsp82, active compounds read low 1 | locus YPL241C, strain CIN2, active compounds read low 1.01 | locus YPL256C, strain CLN2, active compounds read low 0.986 | locus YPR119W, strain clb2, active compounds read low 0.992 | locus YPR141C, strain kar3, active compounds read low 1 | locus YPR163C, strain tif3, active compounds read low 0.994 | locus YPR167C, strain met16, active compounds read low 1 | strain wtn01, active compounds read low 0.984

From PubChem BioAssay AID1159580 (chemical genetic matrix, 2015)
